Compounds with a hit are over-represented: about 8.7% of the library has one in this group of screens.
Cav3 T inh: blocks human Cav3.2 T-type calcium channel | AID 449739 | O95180 | 4% of 100,000 active | B-score at 10 µM | Cav3.2-expressing cells, Fluo-4 calcium fluorescence FDSS; active compounds read low;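 active = single-dose well whose peak fluorescence ratio is a statistical outlier from its plate by either plate-standardised score or position-corrected B-score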
Smad3 inh: inhibitors of human Smad3 transcription factor binding | P84022 | TR-FRET Smad3/Dy647-FoxH1 peptide binding, europium anti-His | inhibition, % at 25 µM | 0.29% of 88,000 active;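 active = compounds that reduce the energy-transfer binding signal between the protein and its labelled peptide by more than half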;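 note: 0% = Smad3 plus labelled peptide maximal FRET and 100% = peptide-only background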
TNAP act mid DEA: activates human TNAP at intermediate phosphate acceptor concentration; 64,000 tested, under 10 active; activation factor at 20 µM; AID 813; purified TNAP, CDP-star luminescence, 100 mM DEA, 30 min; active compounds read high; scale: 0 levamisole-inhibited, 1 vehicle-only enzyme;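 active = activation factor of at least 2 at 20 µM, relative to controls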
PostGolgi ctrl: inhibits growth of the yeast control strain. efflux-deficient yeast background strain, growth absorbance A615, 16 h. inhibition, % at 10 µM. 5% of 98,000 active. AID 738
PostGolgi yeast: growth inhibition of a yeast mutant, post-Golgi transport screen. inhibition, % at 10 µM. post-Golgi transport phenotypic cell assay. 0.9% of 98,000 active;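 note: yeast cells grown in 1536-well plates; yeast grown about 18 h at 30C before absorbance read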
hDAT+cocaine: human DAT dopamine uptake with cocaine, either direction; Q01959; LLC-PK1 hDAT cells, [14C]-dopamine uptake with cocaine IC80; actives deviate in either direction; B-score at 10 µM; 1.3% of 110,000 active; AID 449768;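 active = Z score or B-score, a plate-position-corrected score, falls beyond the plate's 99.7% confidence bounds, in either direction; inactive = both scores lie inside the 99.7% bounds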;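 note: scored against the spread of the other compound wells on the same plate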
Target sequence (Q01959 whole entry, looked up): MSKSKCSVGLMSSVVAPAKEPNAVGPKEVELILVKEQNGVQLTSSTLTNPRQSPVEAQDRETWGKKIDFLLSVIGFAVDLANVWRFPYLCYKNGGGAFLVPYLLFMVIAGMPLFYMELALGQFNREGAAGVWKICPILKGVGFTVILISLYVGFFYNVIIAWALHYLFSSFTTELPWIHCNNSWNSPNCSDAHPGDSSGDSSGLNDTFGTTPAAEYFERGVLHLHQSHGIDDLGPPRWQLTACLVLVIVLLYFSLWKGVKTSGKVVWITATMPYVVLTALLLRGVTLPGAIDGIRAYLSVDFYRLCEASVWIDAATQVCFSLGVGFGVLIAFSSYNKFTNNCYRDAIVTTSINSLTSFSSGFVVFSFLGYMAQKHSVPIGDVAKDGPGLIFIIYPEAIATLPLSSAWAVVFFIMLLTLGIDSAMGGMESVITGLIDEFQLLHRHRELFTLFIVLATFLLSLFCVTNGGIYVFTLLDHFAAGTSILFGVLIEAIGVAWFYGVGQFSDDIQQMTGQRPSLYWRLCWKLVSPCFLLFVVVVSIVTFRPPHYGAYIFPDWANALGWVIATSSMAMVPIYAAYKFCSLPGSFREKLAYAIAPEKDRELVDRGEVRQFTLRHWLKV
An asterisk follows results filed as active. Cut-off read from the data, not from the text of the source, unless noted: active = inhibition above about 30%; inactive = the rest.

c1ccc(-c2nc3nonc3nc2-c2ccccc2)cc1 was read as Smad3 inh 3.5, TNAP act mid DEA 0.8, PostGolgi ctrl 31.3* and PostGolgi yeast 15.9.
Screening CCOC(=O)c1cccnc1SCc1cc(=O)n2ccccc2n1 returned Cav3 T inh -0.601, Smad3 inh 13.5, TNAP act mid DEA 0.9, PostGolgi ctrl 28.2, PostGolgi yeast 62.8* and hDAT+cocaine 0.997.
For CC(=O)N1c2ccccc2NC2=C(C(=O)CCC2)C1c1cccnc1 (configuration not stated) the results were Cav3 T inh -1.25, Smad3 inh -6.3, TNAP act mid DEA 0.8, PostGolgi ctrl 5.8, PostGolgi yeast 4.6 and hDAT+cocaine -1.02.
`O=C(Oc1cccc(Br)c1)c1cccnc1` gave Cav3 T inh 0.266, Smad3 inh 8.8, TNAP act mid DEA 1, PostGolgi ctrl 33.5*, PostGolgi yeast 12.0 and hDAT+cocaine 0.562.
Cc1c(C(C)(C)C)c(C=S)n2ccccc12 was read as Cav3 T inh 0.0636, PostGolgi ctrl 0.3, PostGolgi yeast 0.3 and hDAT+cocaine -1.98.
Screening O=C(NCc1ccccc1)C(=O)NCC1OCCN1S(=O)(=O)c1cccs1 (configuration not stated) returned Cav3 T inh 0.61 and hDAT+cocaine 0.113.
Cc1ccc(S(=O)(=O)C2(C(=O)N3CCCCCC3)CC2)cc1 was read as Cav3 T inh 1.31, Smad3 inh -5.2, TNAP act mid DEA 0.8, PostGolgi ctrl 6.0, PostGolgi yeast 2.6 and hDAT+cocaine -0.431.
For CCOC(=O)c1c(NC(=S)NC(=O)c2ccc(Cn3cc(Cl)cn3)o2)sc2c1CCC(C)C2 (configuration not stated) the results were Cav3 T inh -0.865, PostGolgi ctrl 1.7, PostGolgi yeast -4.5 and hDAT+cocaine -0.664.
CCOc1cc2c3c(c1)C1(C(=O)N3C(C)(C)C=C2C)C(C#N)=C(N)Oc2cc(O)ccc21 (configuration not stated) was read as Cav3 T inh -5.6*, Smad3 inh -2.1, TNAP act mid DEA 0.9, PostGolgi ctrl 10.3, PostGolgi yeast -2.8 and hDAT+cocaine -0.255.
`COc1ccc(NC(C)C(=O)N/N=C/c2ccccc2OCc2ccc(Br)cc2)cc1` (configuration not stated) gave Cav3 T inh -5.92*, PostGolgi ctrl 5.6, PostGolgi yeast 2.5 and hDAT+cocaine 0.627.
`COC(=O)c1cc(OC)c(OC)cc1NC(=O)CSc1nnnn1Cc1ccccc1` gave Cav3 T inh -1.8, Smad3 inh 5.4, TNAP act mid DEA 0.9, PostGolgi ctrl 38.2*, PostGolgi yeast -6.3 and hDAT+cocaine 0.59.
`COC(=O)C1=C(C)N(Cc2ccco2)C(=O)N[C@@H]1c1ccccc1` gave Cav3 T inh -0.0717 and hDAT+cocaine -0.159.
`Cc1nc(NC2=NCN(Cc3ccc4c(c3)OCO4)CN2)nc2ccccc12` gave Smad3 inh -2.3 and TNAP act mid DEA 0.8.
For Clc1ccc(Cn2nnc(-c3ccccc3)n2)cc1 the results were Cav3 T inh -1.3, Smad3 inh -9.7 and hDAT+cocaine -0.236.
For Nc1cc(-c2ccc(Br)cc2)nn1S(=O)(=O)c1cccc2nsnc12 the results were PostGolgi ctrl 83.1* and PostGolgi yeast 44.1*.
`Cn1c(N)c(C(=O)NCc2ccccc2)sc1=S` gave Cav3 T inh 0.0148, Smad3 inh 15.8, TNAP act mid DEA 1, PostGolgi ctrl 24.7, PostGolgi yeast -28.4 and hDAT+cocaine -0.762.
CCN1CCN(C(=O)c2ccc3c(c2)N(Cc2ccc(F)cc2)C(=O)c2ccccc2S3=O)CC1 (configuration not stated) was read as Cav3 T inh -7.15*, TNAP act mid DEA 0.9, PostGolgi ctrl 0.1, PostGolgi yeast 3.5 and hDAT+cocaine -0.017.
For CCOC(=O)c1c(C)[nH]c(C(=O)CN2C(=O)NC(C)(c3ccc4ccccc4c3)C2=O)c1C (configuration not stated) the results were Cav3 T inh -0.0785, Smad3 inh -3.0, PostGolgi ctrl 23.9, PostGolgi yeast -5.0 and hDAT+cocaine 0.543.
COc1ccc(-c2noc(-c3ccccc3C(=O)NCc3ccco3)n2)cc1 was read as Cav3 T inh -1.97, Smad3 inh 3.5, TNAP act mid DEA 0.9, PostGolgi ctrl 18.7, PostGolgi yeast -8.2 and hDAT+cocaine 0.348.
Screening Cc1ccc(NC(=O)N(C2CCCCC2)C(C)c2cccnc2)cc1C (configuration not stated) returned Cav3 T inh -0.453, Smad3 inh 2.1, PostGolgi ctrl 90.4*, PostGolgi yeast 99.0* and hDAT+cocaine -0.958.
CC(=O)N1N=C(c2cccc(Cl)c2)OC1c1ccc(C(C)C)cc1 (configuration not stated) was read as Cav3 T inh -0.469, Smad3 inh 13.6, PostGolgi ctrl 35.4*, PostGolgi yeast 14.3 and hDAT+cocaine -1.41.
Screening Cc1nc(NS(=O)(=O)c2ccccc2C)c2c3c(sc2n1)CCC3 returned Cav3 T inh -3.3, Smad3 inh 10.3, PostGolgi ctrl 46.8*, PostGolgi yeast 0.3 and hDAT+cocaine -0.18.
Screening CCN(CC)S(=O)(=O)c1ccc(C(=O)NCc2nnc(SCC(=O)OC)n2C)cc1 returned Cav3 T inh -3.77*, Smad3 inh 0.2, TNAP act mid DEA 0.9, PostGolgi ctrl 7.6, PostGolgi yeast 1.2 and hDAT+cocaine -0.203.
CN1CCN(CCCNC(=O)Cn2nc(-c3ccccc3)ccc2=O)CC1 was read as Cav3 T inh 0.693, Smad3 inh 0.8, TNAP act mid DEA 0.9, PostGolgi ctrl -1.5, PostGolgi yeast 40.7* and hDAT+cocaine 1.56.
For CCC1CCc2c(c3ccccc3[nH]c2=O)O1 (configuration not stated) the results were PostGolgi ctrl 30.5* and PostGolgi yeast -13.2.
For CC(C)OC(=O)C(C)Oc1ccc(C(=O)NCCc2ccccc2)cc1 (configuration not stated) the results were Cav3 T inh -0.867, Smad3 inh 5.2, PostGolgi ctrl 2.5, PostGolgi yeast 4.3 and hDAT+cocaine -7.08*.
CCCCN(CC)Cc1ccc(CNC(=O)Nc2ccc(F)cc2)o1 was read as Cav3 T inh 1.05, Smad3 inh -2.5, PostGolgi ctrl 7.7, PostGolgi yeast -5.7 and hDAT+cocaine -5.48*.
`Nc1ccccc1Nc1ccccc1` gave Cav3 T inh 0.236, Smad3 inh 5.5, PostGolgi ctrl 11.9, PostGolgi yeast 7.7 and hDAT+cocaine 2.51*.
